Out of some 420,000 compounds screened, about 50,000 (12%) were called active. Not shown: some 26% with an inconclusive outcome. Calls come from the whole dose curve; as a rule, active = well fitted inhibition curve with a large enough effect; inconclusive = small, poorly fitted or top-dose-only effect; inactive = flat fitted curve, though single readings scatter. The list comes from a sample in which actives are over-represented; it also holds similar structures and randomly drawn compounds.
Experiment: qHTS for Inhibitors of human tyrosyl-DNA phosphodiesterase 1 (TDP1): qHTS in cells in presence of CPT; note: nearly all actives have a fitted effect of over 55% in size
Conditions: chicken DT40 Tdp1-/-;hTDP1 cells + 20 nM CPT, ATP luminescence, 48 h; series mostly up to 46.2 µM; activity change, negative = growth inhibition: at the top concentration
Method in brief: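 Cell growth measured by CellTiter-Glo luminescence after a minimum 48 h, 37 C compound exposure with 20 nM CPT in Tdp1-knockout DT40 cells stably expressing hTDP1, seeded 400/well; qHTS titration format.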
% is set by controls: 0 for no effect and ±100 for the full control effect; potency is the fitted concentration of half-maximal effect.

| Compound | activity change, negative = growth inhibition | Potency |
| --- | --- | --- |
| N#Cc1ccc(/C=C2\CCn3c2nc2cc(C(=O)O)ccc2c3=O)cc1 | -17.5% (inactive) | – |
| O=C(NCCCO)C(=O)Nc1c2c(nn1-c1ccc(F)cc1)CSC2 | -6.22% (inactive) | – |
| Cc1cc(=O)oc(C)c1C(=O)NCc1ccc(F)cc1 | -11% (inactive) | – |
| C=CCC1=C/C(=C\c2c(N)n3nc(CC(=O)N4CCOCC4)sc3nc2=O)C=C(OC)C1=O | -14.2% (inactive) | – |
| Cc1ccc(F)cc1NC(=O)c1cccc(N(C)C)c1 | 4.84% (inactive) | – |
| CN(C(=O)CC1C(=O)NCCN1Cc1ccc(F)cc1Cl)C1CCCCC1 (stereo not drawn) | -15.5% (inactive) | – |
| CC(C)c1nc(SCC(=O)Nc2cccc(C(=O)O)c2)c2c3c(sc2n1)CCCC3 | -9.85% (inactive) | – |
| CCOC(=O)N1CCN(C(=O)CNC(=O)Cc2ccc(Cl)cc2)CC1 | -8.62% (inactive) | – |
| COc1ccc(C)cc1N(CC(=O)N1CCCC1)S(=O)(=O)c1ccccc1 | 10% (inactive) | – |
| Cc1cc(C(=O)NC2CCCc3c2cnn3-c2cccc(C)c2C)c(C)o1 (stereo not drawn) | – | 13 µM (active) |
| Cc1ccc(C)c(S(=O)(=O)N2CC(=O)Nc3ccccc32)c1 | -7.38% (inactive) | – |
| c1ccc(C(=NNc2nc3ccccc3s2)c2ccccn2)cc1 | – | 0.164 µM (active) |
| O=C(c1ccc(Cl)c(S(=O)(=O)N2CCCCCC2)c1)N1CCN(c2ccc(O)cc2)CC1 | – | 18.4 µM (active) |
| O=C(CN1CCN(S(=O)(=O)c2cc(Cl)ccc2Cl)CC1)c1ccc(O)c(O)c1 | – | 9.2 µM (active) |
| COCc1ccc(C(=O)NC2CC(C)(C)Cc3c2cnn3-c2ccc(C)cc2)o1 (stereo not drawn) | -24.3% (inactive) | – |
| O=C(CCNC(=O)C1CCN(S(=O)(=O)c2ccccc2)CC1)NC1CC1 | 8.25% (inactive) | – |
| Cc1cc(C(=O)NCC2Cc3cccc(-c4cncnc4)c3O2)c(C)o1 (stereo not drawn) | 6.48% [at 9.04 µM] (inactive) | – |
| COCCNC(=S)N1CCN(C)CC1 | 2.15% (inactive) | – |
| CCOC(=O)[C@]12CCCC=C1N(Cc1ccc(Cl)cc1Cl)C(=O)[C@H](CC(=O)N1CCCCC1)C2 | – | 20.6 µM (active) |
| Fc1cccc(Cl)c1COc1ccc(-c2nnco2)cc1 | -8.97% (inactive) | – |
| CCOC(=O)N1CCN(C(c2cccnc2)c2ccc3cccnc3c2O)CC1 (stereo not drawn) | – | 3.66 µM (active) |
| CCn1c(SCC(=O)NNC(=O)c2ccc(OC)cc2)nnc1C(C)C | -2.01% (inactive) | – |
| O=C(c1cccs1)N(C(=O)c1cccs1)c1ccccn1 | 2.25% (inactive) | – |

| Compound | activity change, negative = growth inhibition | Potency |
| --- | --- | --- |
| CN(Cc1ccc(F)cc1)C(=O)COc1ccc2ccccc2c1 | 21.9% (inactive) | – |
| O=C(Nc1ccc(Cl)cc1)Nc1ccc(C(=O)N2CCOCC2)cc1 | -16.9% (inactive) | – |
| O=C(NCc1ccccc1)C1CCN(S(=O)(=O)c2ccc3[nH]c(=O)ccc3c2)CC1 | -5.45% (inactive) | – |
| O=C(CSc1nnc(N2CCOCC2)n1-c1cccc(F)c1)N1CCN(c2ccccn2)CC1 | 1.76% (inactive) | – |
| COc1cccc(CNc2nc(NCc3ccccc3OC)nc3ccsc23)c1 | – | 9.2 µM (active) |
| O=C(CC1SC(=Nc2ccccc2F)N(CCN2CCOCC2)C1=O)Nc1ccc(F)cc1F (stereo not drawn) | -10.2% (inactive) | – |
| C[C@H](NC(=O)C1CCN(S(=O)(=O)c2ccccc2)CC1)C(=O)NCc1ccccc1 | -11.3% (inactive) | – |
| CCOc1ccccc1N1CN(Cc2ccccc2)CNC1=S | -17.4% (inactive) | – |
| COc1cccc(NC(=O)N(C)C[C@@H]2Oc3ncc(Br)cc3C(=O)N([C@@H](C)CO)C[C@H]2C)c1 | -4.55% (inactive) | – |
| COc1cc(OC)c2c(c1)OC(=O)CC2c1cc(OC)c(OC)c(OC)c1 (stereo not drawn) | -9.46% (inactive) | – |
| NC(=O)c1oc2ccccc2c1NC(=O)Cc1ccccc1 | 6.31% (inactive) | – |
| COc1c(C)cc(C(O)c2ncc(-c3cccc(C(F)(F)F)c3)[nH]2)cc1C (stereo not drawn) | – | 23.1 µM (active) |
| O=C(CSc1nncn1-c1cccnc1)N1CCOCC1 | 18.2% (inactive) | – |
| CCOC(=O)c1sc(=NC(=O)c2ccc(Br)cc2)n(C)c1C | 3.17% (inactive) | – |
| Cc1ccc(C)c(S(=O)(=O)N2CCN(c3ncnc4sccc34)CC2)c1 | – | 11.6 µM (active) |
| Oc1ccc(-c2nc3ccccc3nc2-c2ccc(O)cc2O)c(O)c1 | -11.8% (inactive) | – |
| Nc1nc2cc(Cl)ccc2n1N | -16.6% (inactive) | – |
| COc1cccc(OCC(=O)NNC(=O)c2cnccn2)c1 | -1.97% (inactive) | – |
| CC(C)NC(=S)Nc1cccc2cnccc12 | 0.573% (inactive) | – |
| C=CCNC(=O)C1CC2c3ccccc3C1c1ccccc12 (stereo not drawn) | -16.5% (inactive) | – |
| O=C(CCc1ccccc1)NCc1ccc2c(c1)CCN2C(=O)c1ccccc1 | – | 10.3 µM (active) |
| O=C1/C(=C\c2ccc(O)cc2)CCC1CNc1ccc(Cl)cc1 (stereo not drawn) | – | 4.61 µM (active) |
| O=C(OCC(=O)N1CCN(c2ccccc2)CC1)c1ccc([N+](=O)[O-])s1 | – | 10.3 µM (active) |

| Compound | activity change, negative = growth inhibition | Potency |
| --- | --- | --- |
| Cc1cccc(C)c1NC(=S)N1CCCCCC1 | -7.74% (inactive) | – |
| COC(=O)c1ccc(COC(=O)c2cnccn2)cc1 | 13.1% (inactive) | – |
| COc1ccc(C(=O)Oc2ccc(-c3nnco3)cc2)cc1S(=O)(=O)N1CCOCC1 | -12.2% (inactive) | – |
| C#CCN(C[C@H]1[C@H](OC(=O)NC2CCCC2)[C@H](OC(=O)NC2CCCC2)C[C@H]2C(=O)N(c3ccccc3)C(=O)[C@@H]12)S(=O)(=O)c1ccc(C)cc1 | -3.61% (inactive) | – |
| O=C(Nc1ccc(Br)cc1)c1cccc(NC(=O)C2C3CC4OC(=O)C2C4C3)c1 (stereo not drawn) | -28.6% (inactive) | – |
| O=C(CN1CCCCCC1)Nc1ccc(S(=O)(=O)N2CCCCC2)cc1 | -8.76% (inactive) | – |
| CCOc1cc(/C=N/NC(=O)CN2CCCCC2)ccc1O | 17.3% (inactive) | – |
| CCn1ccnc1CN(C)C(=O)c1ccc2nc(Cc3ccc(OC)cc3)oc2c1 | -18.1% (inactive) | – |
| CN(O)C(=S)c1ccccc1 | – | 0.13 µM (active) |
| CCN(CC)c1ccc(/C=N/NC(=O)c2cnccn2)c(O)c1 | – | 5.17 µM (active) |
| COc1ccc(/C=C/C(=O)Nc2ccc(C34CC5CC(CC(O)(C5)C3)C4)cc2)cc1OC | – | 2.31 µM (active) |
| CCCCc1nc2ccc(F)cc2cc1C | -17.5% (inactive) | – |
| CCCn1nc(C(=O)OCc2nc(N)nc(Nc3ccccc3C)n2)c2ccccc2c1=O | -16.3% (inactive) | – |
| Cc1ccc(C(=O)N/C(=C/c2ccco2)C(=O)NCCc2c[nH]c3ccccc23)cc1C | -41.2% (inactive) | – |
| C[C@@H]1CC2=C(C(=O)OC(C)(C)O2)[C@@H](C2CC2)O1 | 2.46% (inactive) | – |
| CCOC(=O)C1CCCN(C(=O)c2cccc3ccccc23)CC1 (stereo not drawn) | 5.97% (inactive) | – |
| CC1C(=O)Nc2ccccc2N1C(=O)c1c(F)cccc1F (stereo not drawn) | -18.3% (inactive) | – |
| Cc1nc2ccccc2c(=O)n1Cc1ccc([N+](=O)[O-])cc1 | -21.5% (inactive) | – |
| Cc1cc(C)n(CCNC(=O)CC2C(=O)NCCN2Cc2ccc(C)o2)n1 (stereo not drawn) | 18% (inactive) | – |
| COc1ccc(OCCCC(=O)NCCc2ccccc2)cc1 | -3.96% (inactive) | – |
| CC1(C)N=C(N)NC(Nc2ccc(Cl)cc2)=N1 | -13.1% (inactive) | – |
| CCNC(=O)C1CCCN(C(=O)c2ccc(OC)cc2OC)CC1 (stereo not drawn) | -9.47% (inactive) | – |
